From PubChem BioAssay (NCI)
This is part of a sample that, as a whole, favours compounds with a hit. Of some 79,000 tested, about 15% had one in any assay. Values without a mark were called inactive. Calls of active or inactive are those of the source. No stated cut-off is given here; in the data, active means growth inhibition above about 70%; inactive means the rest.

Tests used:
[1] = NCI Yeast Anticancer Drug Screen. Data for the rad50 strain (AID 155);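 further: 0% = growth of vehicle-only cultures of the same strain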; conditions: S. cerevisiae rad50 strain growth inhibition, stronger effect = higher value
Procedure, shortened: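 Cells are treated with compound, grown, and their growth is then scored against vehicle-only cultures of the same repair-deficient yeast strain.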

[2] = NCI Yeast Anticancer Drug Screen. Data for the mec2-1 strain (AID 157); conditions: S. cerevisiae mec2-1 strain, stronger effect = higher value
Procedure, shortened: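 Using mec2-1 yeast: add compound, measure growth, express inhibition versus vehicle-treated cultures.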

[3] = NCI Yeast Anticancer Drug Screen. Data for the sgs1 mgt1 strain (AID 161);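 further: 0% = growth of cultures given vehicle only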; conditions: S. cerevisiae sgs1 mgt1 strain, stronger effect = higher value
Procedure, shortened: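 Compounds are added to genetically altered yeast, and growth is compared with cultures given vehicle alone to give percent inhibition.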

[4] = NCI Yeast Anticancer Drug Screen. Data for the cln2 rad14 strain (AID 165);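 further: 0% = growth equal to vehicle treated cultures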; conditions: S. cerevisiae cln2 rad14 strain, stronger effect = higher value
Procedure, shortened: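 Yeast strain cln2 rad14, bearing defects in cell cycle control and DNA repair, serves as the test system; values reflect growth inhibition compared with vehicle.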

[5] = NCI Yeast Anticancer Drug Screen. Data for the bub3 strain (AID 167); conditions: S. cerevisiae bub3 mutant strain, stronger effect = higher value
Procedure, shortened: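 Part of a panel of yeast mutants defective in DNA damage repair or cell cycle regulation. Each strain is grown with compound, and inhibition is calculated relative to solvent-treated cultures.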

[6] = NCI Yeast Anticancer Drug Screen. Data for the mlh1 rad18 strain (AID 175); conditions: S. cerevisiae mlh1 rad18 strain growth inhibition, stronger effect = higher value
Procedure, shortened: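 Steps: expose repair-defective yeast to compound; measure growth; express inhibition against vehicle-treated controls.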

[7] = at 5.0 µM (retest, dose inferred, filed as 0.5)
[8] = at 50.0 µM (retest, dose inferred, filed as 5.0)

Compound Cn1c(=O)c2c(O)c(-c3ccccc3)c(=O)n3c4ccccc4n(c1=O)c23 has a growth inhibition [1, 7] of 19%, a growth inhibition [1, 8] of 48% and a growth inhibition ([1]; at 50.0 µM) of 51.3%. For the same compound, the growth inhibition [2, 7] was 21%, the growth inhibition [2, 8] was 51% and the growth inhibition ([2]; at 50.0 µM) was 27.6%. For the same compound, the growth inhibition [3, 7] was 28%, the growth inhibition [3, 8] was 68% and the growth inhibition ([3]; at 50.0 µM) was 64.5%. The growth inhibition [4, 7] was 7%, the growth inhibition [4, 8] was 34% and the growth inhibition ([4]; at 50.0 µM) was 19.7%. It also gave a growth inhibition [5, 7] of 10%, a growth inhibition [5, 8] of 30% and a growth inhibition ([5]; at 50.0 µM) of 25.9%. For the same compound, the growth inhibition [6, 7] was 18%, the growth inhibition [6, 8] was 59% and the growth inhibition ([6]; at 50.0 µM) was 50.1%.
CN(C)CCCC(=O)OCC[N+](C)(C)C gave a growth inhibition [1, 7] of -2%, a growth inhibition [1, 8] of 4% and a growth inhibition ([1]; at 50.0 µM) of -39.2%. The growth inhibition [2, 7] was -4%, the growth inhibition [2, 8] was 6% and the growth inhibition ([2]; at 50.0 µM) was -8.5%. It also gave a growth inhibition [3, 7] of -4%, a growth inhibition [3, 8] of -2% and a growth inhibition ([3]; at 50.0 µM) of -11.2%. For the same compound, the growth inhibition [4, 7] was -14%, the growth inhibition [4, 8] was -3% and the growth inhibition ([4]; at 50.0 µM) was 64.3%. For the same compound, the growth inhibition [5, 7] was -1%, the growth inhibition [5, 8] was 5% and the growth inhibition ([5]; at 50.0 µM) was 14.2%. The growth inhibition [6, 7] was -4%, the growth inhibition [6, 8] was 5% and the growth inhibition ([6]; at 50.0 µM) was -12.5%.
With O=c1c2c3ccccc3[nH]c2c2cccc3c2n1CCC3 the growth inhibition [1, 7] was 4%, the growth inhibition [1, 8] was 92% (active) and the growth inhibition ([1]; at 50.0 µM) was 88.7% (active). For the same compound, the growth inhibition [2, 7] was 5%, the growth inhibition [2, 8] was 88% (active) and the growth inhibition ([2]; at 50.0 µM) was 90% (active). The growth inhibition [3, 7] was 13%, the growth inhibition [3, 8] was 89% (active) and the growth inhibition ([3]; at 50.0 µM) was 88.2% (active). For the same compound, the growth inhibition [4, 7] was -1%, the growth inhibition [4, 8] was 69% and the growth inhibition ([4]; at 50.0 µM) was 83.5% (active). For the same compound, the growth inhibition [5, 7] was 11%, the growth inhibition [5, 8] was 96% (active) and the growth inhibition ([5]; at 50.0 µM) was 89.3% (active). For the same compound, the growth inhibition [6, 7] was 13%, the growth inhibition [6, 8] was 94% (active) and the growth inhibition ([6]; at 50.0 µM) was 88.8% (active).
For C=CCOCC(C)OC(=O)C(C)C (stereo not given), the growth inhibition [1, 7] was -162%, the growth inhibition [1, 8] was -158% and the growth inhibition ([1]; at 50.0 µM) was 55.7%. The growth inhibition [2, 7] was -46%, the growth inhibition [2, 8] was -52% and the growth inhibition ([2]; at 50.0 µM) was -6.9%. For the same compound, the growth inhibition [3, 7] was -63%, the growth inhibition [3, 8] was -63% and the growth inhibition ([3]; at 50.0 µM) was 18.3%. For the same compound, the growth inhibition [4, 7] was -60%, the growth inhibition [4, 8] was -62% and the growth inhibition ([4]; at 50.0 µM) was 49%. It also gave a growth inhibition [5, 7] of -71%, a growth inhibition [5, 8] of -78% and a growth inhibition ([5]; at 50.0 µM) of 11.8%. For the same compound, the growth inhibition [6, 7] was -140%, the growth inhibition [6, 8] was -117% and the growth inhibition ([6]; at 50.0 µM) was 63.2%.
With Cc1cc2c(c([N+](=O)[O-])c1C)C(=O)C(Br)=C(N)C2=O the growth inhibition [1, 7] was 95% (active), the growth inhibition [1, 8] was 98% (active) and the growth inhibition ([1]; at 50.0 µM) was 93.5% (active). For the same compound, the growth inhibition [2, 7] was 79% (active), the growth inhibition [2, 8] was 99% (active) and the growth inhibition ([2]; at 50.0 µM) was 97.8% (active). For the same compound, the growth inhibition [3, 7] was 96% (active), the growth inhibition [3, 8] was 17% and the growth inhibition ([3]; at 50.0 µM) was 98.8% (active). The growth inhibition [4, 7] was 45%, the growth inhibition [4, 8] was 98% (active) and the growth inhibition ([4]; at 50.0 µM) was 98.3% (active). The growth inhibition [5, 7] was 87% (active), the growth inhibition [5, 8] was 96% (active) and the growth inhibition ([5]; at 50.0 µM) was 94% (active). The growth inhibition [6, 7] was 93% (active), the growth inhibition [6, 8] was 99% (active) and the growth inhibition ([6]; at 50.0 µM) was 98% (active).
For O=C1C(=O)N(c2ccc(Cl)c(Cl)c2)C(=O)C(=O)C1c1nc2ccccc2o1, the growth inhibition [1, 7] was 21%, the growth inhibition [1, 8] was 98% (active) and the growth inhibition ([1]; at 50.0 µM) was 97.2% (active). For the same compound, the growth inhibition [2, 7] was 17%, the growth inhibition [2, 8] was 98% (active) and the growth inhibition ([2]; at 50.0 µM) was 92.8% (active). For the same compound, the growth inhibition [3, 7] was 27%, the growth inhibition [3, 8] was 95% (active) and the growth inhibition ([3]; at 50.0 µM) was 97.2% (active). For the same compound, the growth inhibition [4, 7] was 22%, the growth inhibition [4, 8] was 90% (active) and the growth inhibition ([4]; at 50.0 µM) was 94.8% (active). The growth inhibition [5, 7] was 3%, the growth inhibition [5, 8] was 96% (active) and the growth inhibition ([5]; at 50.0 µM) was 83.1% (active). For the same compound, the growth inhibition [6, 7] was 14%, the growth inhibition [6, 8] was 95% (active) and the growth inhibition ([6]; at 50.0 µM) was 96.7% (active).
Work on Cc1cnc(Sc2ncccc2[N+](=O)[O-])[nH]c1=O yielded a growth inhibition [1, 7] of 2%, a growth inhibition [1, 8] of 7% and a growth inhibition ([1]; at 50.0 µM) of -7%. It also gave a growth inhibition [2, 7] of -3%, a growth inhibition [2, 8] of 21% and a growth inhibition ([2]; at 50.0 µM) of 43.1%. The growth inhibition [3, 7] was 5%, the growth inhibition [3, 8] was 14% and the growth inhibition ([3]; at 50.0 µM) was 29.1%. For the same compound, the growth inhibition [4, 7] was -3%, the growth inhibition [4, 8] was 2% and the growth inhibition ([4]; at 50.0 µM) was 26.1%. The growth inhibition [5, 7] was 6%, the growth inhibition [5, 8] was 9% and the growth inhibition ([5]; at 50.0 µM) was -2.7%. The growth inhibition [6, 7] was 0%, the growth inhibition [6, 8] was 24% and the growth inhibition ([6]; at 50.0 µM) was 27.9%.
In the case of O=C(NCC#CCO)C(F)(F)F, the growth inhibition [1, 7] is reported as -15%, the growth inhibition [1, 8] is reported as -1% and the growth inhibition ([1]; at 50.0 µM) is reported as -0.9%. The growth inhibition [2, 7] was -14%, the growth inhibition [2, 8] was -18% and the growth inhibition ([2]; at 50.0 µM) was 13.2%. It also gave a growth inhibition [3, 7] of -3%, a growth inhibition [3, 8] of -8% and a growth inhibition ([3]; at 50.0 µM) of 11.7%. For the same compound, the growth inhibition [4, 7] was 3%, the growth inhibition [4, 8] was 9% and the growth inhibition ([4]; at 50.0 µM) was 47.8%. For the same compound, the growth inhibition [5, 7] was -21%, the growth inhibition [5, 8] was -5% and the growth inhibition ([5]; at 50.0 µM) was 11.1%. It also gave a growth inhibition [6, 7] of -5%, a growth inhibition [6, 8] of -10% and a growth inhibition ([6]; at 50.0 µM) of 45.1%.
In the case of NC(=O)N/N=C/C(O)C(O)C(O)C(O)CO (stereo not given), the growth inhibition [1, 7] is reported as 0%, the growth inhibition [1, 8] is reported as 44% and the growth inhibition ([1]; at 50.0 µM) is reported as 77.1% (active). For the same compound, the growth inhibition [2, 7] was -4%, the growth inhibition [2, 8] was 1% and the growth inhibition ([2]; at 50.0 µM) was 59.9%. For the same compound, the growth inhibition [3, 7] was -1%, the growth inhibition [3, 8] was 16% and the growth inhibition ([3]; at 50.0 µM) was 35.5%. The growth inhibition [4, 7] was 0%, the growth inhibition [4, 8] was 26% and the growth inhibition ([4]; at 50.0 µM) was 6.55%. For the same compound, the growth inhibition [5, 7] was -5%, the growth inhibition [5, 8] was 7% and the growth inhibition ([5]; at 50.0 µM) was 36.1%. The growth inhibition [6, 7] was -4%, the growth inhibition [6, 8] was 20% and the growth inhibition ([6]; at 50.0 µM) was 19.7%.
In the case of O=C(O)/C(=C\c1cc(I)c(O)c(I)c1)c1ccc(I)cc1, the growth inhibition [1, 7] is reported as 3%, the growth inhibition [1, 8] is reported as 39% and the growth inhibition ([1]; at 50.0 µM) is reported as 88.3% (active). For the same compound, the growth inhibition [2, 7] was 42%, the growth inhibition [2, 8] was 70% (active) and the growth inhibition ([2]; at 50.0 µM) was 80.6% (active). For the same compound, the growth inhibition [3, 7] was 34%, the growth inhibition [3, 8] was 75% (active) and the growth inhibition ([3]; at 50.0 µM) was 91.8% (active). The growth inhibition [4, 7] was 19%, the growth inhibition [4, 8] was 70% (active) and the growth inhibition ([4]; at 50.0 µM) was 82.7% (active). The growth inhibition [5, 7] was 3%, the growth inhibition [5, 8] was 59% and the growth inhibition ([5]; at 50.0 µM) was 48%. The growth inhibition [6, 7] was 37%, the growth inhibition [6, 8] was 76% (active) and the growth inhibition ([6]; at 50.0 µM) was 80.8% (active).
